From PubChem BioAssay (NCI)
This is part of a sample that, as a whole, favours compounds with a hit. Of some 83,000 tested, about 20% had one in any assay.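 Each cell line was grown in a 96-well plate and treated with one concentration of compound for 48 hours. Values below 10 were considered active.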 Values without a mark were called inactive. Active and inactive are the calls of the source.

Key:
Test in all cases: NCI-60 one-dose screen, 48 h (100 = growth as untreated, 0 = no growth, -100 = all killed)
HCT-15 colon = details: 10 µM unless noted
HT29 colon = details: 10 µM unless noted
SNB-75 CNS = details: 10 µM unless noted
SNB-19 CNS = details: 10 µM unless noted
U251 CNS = details: 10 µM unless noted
PC-3 prostate = details: 10 µM unless noted
SK-MEL-5 melanoma = details: 10 µM unless noted
UACC-62 melanoma = details: 10 µM unless noted
LOX IMVI melanoma = details: 10 µM unless noted
SK-MEL-28 melanoma = details: 10 µM unless noted
SK-MEL-2 melanoma = details: 10 µM unless noted
EKVX NSCLC = details: 10 µM
SN12C renal = details: 10 µM unless noted
UO-31 renal = details: 10 µM unless noted
TK-10 renal = details: 10 µM unless noted
ACHN renal = details: 10 µM unless noted
CAKI-1 renal = details: 10 µM unless noted
A498 renal = details: 10 µM unless noted
CCRF-CEM leukemia = details: 10 µM
MOLT-4 leukemia = details: 10 µM unless noted

SMILES	growth (HCT-15 colon)	growth (HT29 colon)	growth (SNB-75 CNS)	growth (SNB-19 CNS)	growth (U251 CNS)	growth (PC-3 prostate)	growth (SK-MEL-5 melanoma)	growth (UACC-62 melanoma)	growth (LOX IMVI melanoma)	growth (SK-MEL-28 melanoma)	growth (SK-MEL-2 melanoma)	growth (EKVX NSCLC)	growth (SN12C renal)	growth (UO-31 renal)	growth (TK-10 renal)	growth (ACHN renal)	growth (CAKI-1 renal)	growth (A498 renal)	growth (CCRF-CEM leukemia)	growth (MOLT-4 leukemia)
C/C(=N\Nc1ccc(Cl)cn1)c1ccccn1	15.5%	16.7%	31.5%	21.5%	7.65% (active)	20.9%	-61.9% (active)	-28.3% (active)	1.48% (active)	13.5%	28.3%	8.35% (active)	15.3%	-2.91% (active)	33.6%	2.81% (active)	5.04% (active)	-25.2% (active)	2.72% (active)	2.11% (active)
COc1cc(NC(C)CCCN)c2nc(C)ccc2c1OC (centres undefined)	106%	93.2%	98.7%	107%	94.7%	85.9%	101%	108%	106%	101%	99.6%	97.1%	99%	95.7%	110%	105%	106%	92.7%	24.8%	6.98% (active)
O=C1C(Cl)=C(SC2=NCCN2)C(=O)c2ccccc21	83.3%	102%	153%	92.3%	63.9%	64.5%	-29.6% (active)	74.3%	18%	78.9%	66.7%	94.4%	74%	48.3%	173%	83.5%	93.9%	119%	61.7%	68.9%
Cc1nc2c(nnn2-c2ccccc2)c2nc(-c3ccc(Cl)cc3)oc(=O)c12	108%	115%	91.4%	107%	106%	105%	103%	98.4%	96.9%	102%	107%	110%	104%	83%	108%	107%	94.7%	105%	103%	113%
CC(=O)Nc1nc(C)c(C(=O)NN)s1	107%	106%	88.8%	94.4%	92.1%	84.4%	102%	91.9%	96.1%	100%	24.7%	143%	95.2%	86.1%	203%	93.6%	125%	106%	94.9%	111%
Cc1nn(-c2ccccc2)c(N)c1N=C1NC(=O)/C(=C/c2ccc(Cl)cc2)S1	80.6%	106%	58.9%	83.6%	79.1%	76.8%	92.1%	77.3%	89.7%	92.3%	100%	90.8%	85.8%	73%	104%	87.3%	66.8%	68.6%	68.2%	87.9%
CC1=C[C@@H]2c3c(c(O)c(O)c4oc5cc(O)cc(O)c5c(=O)c34)[C@@H](c3cc(O)c(O)c4oc5cc(O)cc(O)c5c(=O)c34)[C@@H]2C(C)(C)C1	25.4%	-19.6% (active)	16.7%	7.8% (active)	-8.73% (active)	2.82% (active)	-78% (active)	-61.5% (active)	-98.2% (active)	-1.44% (active)	-22.2% (active)	8.51% (active)	2.58% (active)	-10.2% (active)	13.8%	12.4%	19.8%	-14% (active)	3.51% (active)	4.1% (active)
Cc1cc(CSc2ccc(Cl)cc2)ccc1N	98.3%	106%	87.3%	84.3%	78.6%	76.5%	103%	90.5%	98.6%	111%	99.7%	85.8%	42%	29.4%	101%	102%	95.1%	99.7%	3.59% (active)	49.7%
CC(=O)c1cc(Nc2cc(C)nc(N)n2)cc(C(C)=O)c1	111%	111%	90.3%	102%	101%	107%	100%	93.7%	99.8%	111%	100%	101%	94.1%	92.7%	94.8%	102%	87%	91.7%	86.9%	91.2%
COC(=O)/C(Br)=C/c1c[nH]c2ccc(Br)cc12	76.8%	95.3%	90.1%	88.7%	68.5%	70.8%	85.1%	68%	62%	105%	88.7%	76.2%	88.1%	46.7%	78.3%	86.7%	69.1%	92.3%	23.4%	52.8%
COc1ccc2c(N)ncc(C#Cc3cc(C(=O)Nc4ccc(CN5CCN(C)CC5)c(C(F)(F)F)c4)cnc3C)c2c1	-76.2% (active)	-78.3% (active)	-11.1% (active)	-82.2% (active)	-92.2% (active)	-69.4% (active)	-51.4% (active)	28.2%	-71.4% (active)	-80.2% (active)	-15.4% (active)	-1.21% (active)	-45.4% (active)	-45.1% (active)	-60.2% (active)	-78.5% (active)	39.9%	15.4%	-25.4% (active)	-36.6% (active)
Cc1ccc2c(c1)C(=O)CCS2	90.8%	103%	80.8%	111%	92.9%	101%	104%	97.4%	95%	102%	119%	100%	101%	83.8%	90.8%	107%	99%	82.8%	109%	118%
CC1(C)C(O)NC(Cl)=C(C#N)C1(C#N)C#N (centres undefined)	153%	101%	98.4%	105%	110%	114%	114%	131%	109%	108%	97.6%	102%	127%	81.3%	143%	127%	177%	103%	78.8%	103%
C=C(C)[C@@H]1CC[C@]2(COC(=O)c3ccccc3C(=O)O)CC[C@]3(C)[C@H](CC[C@@H]4[C@@]5(C)CCCNC(C)(C)[C@@H]5CC[C@]43C)[C@@H]12	58%	26.6%	75%	71%	44.8%	20.8%	46.2%	75.6%	48.3%	74.4%	94.4%	78.6%	59.3%	72.7%	65.6%	65%	91.7%	113%	28.8%	-7.13% (active)
COc1cccc2c1n([O-])c1cccc(OC)c1[n+]2=O	87.6%	73.5%	87%	80.4%	80%	57.8%	72.6%	84.5%	64.8%	72.1%	71.5%	45.6%	83.3%	60.6%	59.8%	72.3%	304%	106%	9.03% (active)	26.3%
COC1(OC)N=C(N)C2(C#N)C3(C(=O)Nc4ccccc43)C12C#N (centres undefined)	83.8%	98.9%	66.5%	108%	67.9%	87%	81.8%	47%	50.3%	103%	83.5%	77.4%	93.8%	52.9%	98%	67.3%	21.3%	-9.49% (active)	77.8%	88.7%
CCCCCCCCc1ccc(OCCOCC[N+](C)(C)CC)cc1 (tested in a mixture with another compound)	98.4%	25.5%	9.08% (active)	16.4%	20.8%	42.6%	-52.3% (active)	9.07% (active)	29.1%	16%	11.5%	71%	21.5%	89.4%	96.1%	102%	98.8%	73.8%	28.7%	51.4%
COc1ccccc1Cn1cc2c(c1)-c1oncc1CC2	15.7%	9.87% (active)	13.7%	38.3%	28.4%	25.4%	18%	54.6%	37.5%	55.3%	35.6%	20.8%	39%	31.6%	65.6%	55.5%	9.72% (active)	29.2%	17.6%	25.6%
Cc1ccc(S(=O)(=O)Nc2cccc(Cn3c(=O)[nH]c4ccc(Oc5ncccn5)cc4c3=O)c2)cc1	91%	65.1%	78.9%	57.4%	79.1%	52%	53.8%	34.7%	64.5%	66.7%	55%	86.6%	86.5%	74.2%	105%	87.7%	92.9%	77.8%	65.9%	64.5%
COc1ccccc1C(=O)Nc1cccc(-c2cc(=O)c3c(OC)c(OC)c(OC)cc3o2)c1	41.5%	24.6%	83.2%	36.2%	39%	30%	25%	43.1%	35.4%	56%	31.1%	61.7%	41%	15.3%	53.4%	43%	65.1%	44.9%	16%	28.8%
O=S(=O)(Cc1cccc2c(CS(=O)(=O)c3ccc(Cl)cc3)cccc12)c1ccc(Cl)cc1	92.8%	93.7%	88.1%	104%	104%	92%	92.3%	98.3%	94.1%	107%	98.8%	82.4%	98.6%	106%	113%	96.7%	73%	109%	90.7%	95.5%
COc1cc(Cn2ccc3c2-c2oncc2CC3)cc(OC)c1	27.2%	14.9%	-16% (active)	43.7%	42.4%	57.9%	13.9%	38.3%	40.1%	48.9%	28.8%	53.9%	38%	28.8%	61.7%	47.2%	23.3%	32.4%	30.1%	38.4%
COC(=O)c1ccc2[nH]c(O)c(C(=Nc3ccc(N(C)C(=O)CN4CCN(C)CC4)cc3)c3ccc(C)cc3)c2c1	-38.5% (active)	-23.3% (active)	-26.8% (active)	-10.6% (active)	-77.2% (active)	-16% (active)	-73.1% (active)	-19% (active)	4.3% (active)	-8.16% (active)	-31.6% (active)	23%	9.81% (active)	-81.2% (active)	-82.7% (active)	-61.1% (active)	-41.6% (active)	-73.8% (active)	1.57% (active)	-24.6% (active)
COC(=O)c1ccc2[nH]c(O)c(C(=Nc3ccc(N(C)C(=O)CN4CCN(C)CC4)cc3)c3ccc(OC)cc3)c2c1	10.4%	20%	6.7% (active)	32.4%	19%	28.7%	28.5%	39.2%	16.1%	32.8%	16.9%	45.7%	17%	14.3%	27.6%	14.9%	5.5% (active)	-16.6% (active)	6.43% (active)	2.57% (active)
C/C(CCC(=O)O)=N/Nc1ccc([N+](=O)[O-])cc1	34.5%	86.1%	101%	94.4%	75.7%	65.1%	46.3%	23%	23.9%	104%	26.9%	63.1%	77.1%	39%	88.1%	36.3%	25.7%	75.8%	18.2%	37.3%
CC(O)C(N)=O (centres undefined)	97.1%	111%	84.3%	106%	103%	92.6%	101%	107%	109%	100%	111%	99.6%	106%	97%	108%	104%	95.6%		102%	110%
